We go through 7 compounds from PubChem BioAssay (NCI).

Some test systems named below: NCI-H23 lung; NCI-H226 lung; NCI-H322M lung; HOP-62 NSCLC; NCI-H460 lung; HOP-92 NSCLC; NCI-H522 lung; A549/ATCC NSCLC; 786-0 renal; COLO 205 colon; DU-145 prostate; K-562 leukemia; MALME-3M melanoma; MDA-MB-231 breast; RXF 393 renal; SF-268 CNS; SF-295 CNS; SF-539 CNS; UACC-257 melanoma; M14 melanoma.
What all share (test): NCI-60 one-dose screen, 48 h (100 = growth as untreated, 0 = no growth, -100 = all killed)
What all share (details): 10 µM unless noted

Compounds without any hit were thinned out: in the full panel of roughly 83,000, 20% have a hit.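 Interpretation: 100, growth as untreated; towards 0, rising growth inhibition; 0, no net growth; 0 to -100, cell death. Compounds scoring below 10 were considered active.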 A number with no mark means an inactive call. Activity calls are given as the source filed them.

Consider `COc1ccc2c(c1)c(-c1noc(-c3cn(C)c4ncc(F)cc34)n1)cn2C`, for which the growth with NCI-H23 lung was 75.4%; in the assay on NCI-H226 lung, 108%; in the assay with NCI-H322M lung, 57%; with HOP-62 NSCLC it was 55.7%; with NCI-H460 lung it was 18.5%; in the assay on HOP-92 NSCLC, 69.9%. The growth was 79% in the assay with NCI-H522 lung; 21.5% in the assay on A549/ATCC NSCLC; 50.8% with 786-0 renal; 88.3% with COLO 205 colon; 82.4% with DU-145 prostate; 84.7% with K-562 leukemia. Further, the growth in the assay with MALME-3M melanoma was 77.5%; in the assay on MDA-MB-231 breast, 62.2%; with RXF 393 renal it was 73.7%; in the assay on SF-268 CNS it was 79.7%; with SF-295 CNS, 62.6%; in the assay on SF-539 CNS it was 84.6%. Further, the growth with UACC-257 melanoma is 94.4%; in the assay on M14 melanoma, 91.9%.

For the compound `C=C(C)[C@@H]1CC[C@]2(C(=O)O)CC[C@]3(C)[C@H](CC[C@@H]4[C@@]5(C)C/C(=C/c6ccco6)C(=O)C(C)(C)[C@@H]5CC[C@]43C)[C@@H]12`, the growth in the assay on NCI-H23 lung is -58.6% [100 µM] (active); with NCI-H226 lung, -37.5% [100 µM] (active); with NCI-H322M lung, -87.9% [100 µM] (active); in the assay with HOP-62 NSCLC it was -85.2% [100 µM] (active); with NCI-H460 lung, -55.6% [100 µM] (active); in the assay on HOP-92 NSCLC it was -86.4% [100 µM] (active). For the same compound, the growth with NCI-H522 lung was -72.7% [100 µM] (active); in the assay on A549/ATCC NSCLC, -73.7% [100 µM] (active); in the assay on 786-0 renal, -60.4% [100 µM] (active); in the assay on COLO 205 colon, -73.1% [100 µM] (active); with DU-145 prostate, -35% [100 µM] (active); in the assay on K-562 leukemia, 8.08% [100 µM] (active). Further, the growth with MALME-3M melanoma was -82.3% [100 µM] (active); in the assay on MDA-MB-231 breast it was -60.8% [100 µM] (active); in the assay on RXF 393 renal, -98.2% [100 µM] (active); with SF-268 CNS it was -41.5% [100 µM] (active); in the assay on SF-295 CNS, -82.8% [100 µM] (active); in the assay on SF-539 CNS, -77.8% [100 µM] (active). Moreover, the growth was -64.1% [100 µM] (active) in the assay on UACC-257 melanoma and -62.6% [100 µM] (active) with M14 melanoma.

For `CCOC(=O)c1cnc2ccc(Br)cc2c1Nc1cccc(S(N)(=O)=O)c1`, the growth in the assay with NCI-H23 lung was 93%; with NCI-H226 lung it was 88.6%; in the assay on NCI-H322M lung, 105%; with HOP-62 NSCLC, 97.1%; in the assay on NCI-H460 lung it was 105%; in the assay on HOP-92 NSCLC it was 91.1%. For the same compound, the growth with NCI-H522 lung is 96.6%; in the assay on A549/ATCC NSCLC it was 101%; with 786-0 renal it was 105%; in the assay on COLO 205 colon it was 128%; in the assay on DU-145 prostate, 103%; in the assay on K-562 leukemia it was 90.7%. Besides, the growth with MALME-3M melanoma was 101%; in the assay on MDA-MB-231 breast, 89.9%; in the assay on RXF 393 renal, 90.8%; in the assay with SF-268 CNS it was 88.1%; in the assay on SF-295 CNS it was 95.5%; with SF-539 CNS it was 99%. Besides, the growth was 105% in the assay with UACC-257 melanoma and 110% in the assay with M14 melanoma.

`Cc1cnc([C@]23CC[C@@H](C)[C@H](C)[C@H]2C2=CC[C@@H]4[C@@]5(C)Cc6c([nH]c7ccccc67)C(C)(C)[C@@H]5CC[C@@]4(C)[C@]2(C)CC3)o1`: the growth in the assay on NCI-H23 lung is 27.8% [100 µM]; with NCI-H226 lung it was 59.2% [100 µM]; with NCI-H322M lung, 37% [100 µM]; with HOP-62 NSCLC, 43.8% [100 µM]; with NCI-H460 lung it was 16.7% [100 µM]; in the assay with HOP-92 NSCLC, 30.5% [100 µM]. Moreover, the growth in the assay on NCI-H522 lung was 79.5% [100 µM]; in the assay with A549/ATCC NSCLC it was 28.8% [100 µM]; in the assay with 786-0 renal, 27% [100 µM]; in the assay with COLO 205 colon it was 43% [100 µM]; in the assay with DU-145 prostate, 69.9% [100 µM]; in the assay with K-562 leukemia, 38.3% [100 µM]. The growth with MALME-3M melanoma is 59.1% [100 µM]; in the assay with MDA-MB-231 breast it was 38.3% [100 µM]; in the assay with RXF 393 renal it was 101% [100 µM]; with SF-268 CNS it was 36.1% [100 µM]; with SF-295 CNS it was 31.7% [100 µM]; in the assay with SF-539 CNS it was 6.53% [100 µM] (active). Besides, the growth with UACC-257 melanoma is 61.5% [100 µM]; with M14 melanoma it was 28.4% [100 µM].

Regarding `COc1ncnc2c(-c3ccccc3)cn(COCc3ccccc3)c12`, the growth in the assay on NCI-H23 lung was 45.8%; in the assay with NCI-H226 lung it was 66.5%; with NCI-H322M lung, 86.6%; in the assay on HOP-62 NSCLC, 75.6%; in the assay on NCI-H460 lung it was 34.1%; in the assay with HOP-92 NSCLC, -0.37% (active). Moreover, the growth in the assay with NCI-H522 lung was 36.2%; with A549/ATCC NSCLC, 51.1%; in the assay with 786-0 renal it was 60.7%; in the assay on COLO 205 colon, 78.3%; in the assay on DU-145 prostate it was 86.6%; in the assay with K-562 leukemia it was 29.5%. Moreover, the growth is 51.9% in the assay with MALME-3M melanoma; 56.9% in the assay on MDA-MB-231 breast; 70.3% with RXF 393 renal; 74.4% in the assay on SF-268 CNS; 52.6% with SF-295 CNS; 84.1% in the assay on SF-539 CNS. Besides, the values for the growth with UACC-257 melanoma and in the assay on M14 melanoma were 40% and 44.1%, respectively.

As to `CCCC(NC(=O)OCc1ccccc1)C(=O)O` (stereo not given), the growth was -1.29% (active) in the assay on NCI-H23 lung; 89.5% in the assay with NCI-H226 lung; 121% with NCI-H322M lung; 111% with HOP-62 NSCLC; 97.9% in the assay with NCI-H460 lung; 82.2% with HOP-92 NSCLC. Besides, the growth is 16.2% in the assay on NCI-H522 lung; 79.5% in the assay with A549/ATCC NSCLC; 108% in the assay on 786-0 renal; 137% in the assay with COLO 205 colon; 107% with DU-145 prostate; 107% in the assay on K-562 leukemia. In addition, the growth with MALME-3M melanoma was 88.8%; in the assay with MDA-MB-231 breast, 75.9%; with RXF 393 renal, 90.5%; with SF-268 CNS, 104%; with SF-295 CNS, 92.3%; with SF-539 CNS, 95.9%. In addition, the figures for the growth with UACC-257 melanoma and with M14 melanoma were 36.1% and 93.1%, respectively.

In the case of `CC[C@@H]1NC(=O)[C@@H]2CCCCN2C(=O)[C@@H]2CCCN2C(=O)[C@@H](NC(=O)[C@H](Cc2cc(F)cc(F)c2)NC(=O)Nc2ccc(C3CC3)cc2F)[C@H](C)OC(=O)[C@@H]2C[C@@H](C)CN2C1=O`, the growth was 25.7% with NCI-H23 lung; 15.5% in the assay on NCI-H226 lung; 41.1% in the assay on NCI-H322M lung; 26.7% in the assay with HOP-62 NSCLC; 13.5% with NCI-H460 lung; -3.81% (active) in the assay with HOP-92 NSCLC. Besides, the growth with NCI-H522 lung was 19.9%; with A549/ATCC NSCLC it was 19.9%; in the assay with 786-0 renal, 16.4%; in the assay with COLO 205 colon, -40.4% (active); in the assay on DU-145 prostate it was 20%; in the assay with K-562 leukemia it was 10.4%. Moreover, the growth with MALME-3M melanoma is 16.9%; with MDA-MB-231 breast, -31.2% (active); with RXF 393 renal, -4.47% (active); in the assay on SF-268 CNS, 22%; in the assay with SF-295 CNS, -10.1% (active); in the assay with SF-539 CNS, 24.1%. Also, the growth with UACC-257 melanoma is 10.7%; in the assay with M14 melanoma, 16.8%.
